In PubChem BioAssay AID686978 (National Center for Advancing Translational Sciences (NCATS), 2013):
About 64,000 (15%) of roughly 420,000 compounds were called active. Not shown: some 27% with an inconclusive outcome. Calls come from the whole dose curve; as a rule, active = well fitted inhibition curve with a large enough effect; inconclusive = small, poorly fitted or top-dose-only effect; inactive = flat fitted curve, though single readings scatter. The list is a sample of the results.

Test: qHTS for Inhibitors of human tyrosyl-DNA phosphodiesterase 1 (TDP1): qHTS in cells in absence of CPT; note: nearly all actives have a fitted effect of over 55% in size
Conditions: DT40 Tdp1-/- hTDP1 cells, no CPT, ATP luminescence, 48 h; activity change, negative = growth inhibition: at 46.2 µM (top of the series)
Outline: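 DT40 Tdp1-/-;hTDP1 cells, no CPT (DMSO vehicle only), 400 cells/well; compounds pin-transferred; ≥48 hr, 37 °C; CellTiter-Glo 30 min RT dark, luminescence read.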
% is set by controls: 0 for no effect and ±100 for the full control effect; potency is the fitted concentration of half-maximal effect.

Row | SMILES | activity change, negative = growth inhibition | Potency
1 | CC(C)(C)CC(=O)Nc1nc(C(N)Cc2ccc(C(F)(F)F)cc2)cs1 (stereo unspecified) | – | 16.4 µM (active)
2 | COc1ccccc1N1CCN(/N=C/c2ccc(O)cc2O)CC1 | -1.21% (inactive) | –
3 | CCCCn1c(N)c(N(CCC(C)C)C(=O)CC2OC(=O)c3ccccc32)c(=O)[nH]c1=O (stereo unspecified) | -1.23% (inactive) | –
4 | Cc1ccccc1NC(=O)C1CCN(C(=O)NC2CCCCC2)CC1 | -4.82% (inactive) | –
5 | O=C(OCC(=O)N1CCOCC1)c1ccc2ccccc2c1 | -8.74% (inactive) | –
6 | CC(C(=O)O)N1C(=O)c2cccc3cccc1c23 (stereo unspecified) | -21.4% (inactive) | –
7 | COc1ccc(CC(N)C(=O)NC2C(O)[C@H](n3cnc4c(N(C)C)ncnc43)O[C@@H]2CO)cc1 (stereo partly specified) | – | 22.1 µM (active)
8 | C[C@H](NS(=O)(=O)c1ccc(Cl)cc1)C(=O)OCC(=O)N1CCOCC1 | 23.5% (inactive) | –
9 | CN1C(C)(C)CC(NC(=O)CCC(=O)NC2CC(C)(C)N(C)C(C)(C)C2)CC1(C)C | -1.8% (inactive) | –
10 | COc1cccc(NC(=S)NC(=O)c2c(Cl)c(C)nn2C)c1 | -8.21% (inactive) | –
11 | O=C(CN1CCN(C2CCCCC2)CC1)Nc1ccccc1N1CCCCC1 | – | 22.4 µM (active)
12 | N#C/C(=C(/O)COC(=O)COc1ccc(Cl)cc1)c1nc2ccccc2[nH]1 | – | 4.61 µM (active)
13 | CN1C=CC=C/C1=C1\SC(=S)N(Cc2ccccc2)C1=O | -9.29% (inactive) | –
14 | CC1CCc2c(sc3nc4n(c(=O)c23)CCS4)C1 (stereo unspecified) | -22.7% (inactive) | –
15 | O=S(=O)(O)c1nc2ccccc2n1Cc1ccc(Cl)cc1 | -10.9% (inactive) | –
16 | Cc1ccc(CNC(=O)CCNS(=O)(=O)c2ccc3c(c2)oc(=O)n3C)cc1 | -16.1% (inactive) | –
17 | COc1ccccc1NC(=O)[C@H](COCc1ccccc1)NC(=O)OC(C)(C)C | – | 18.4 µM (active)
18 | CCOc1ccc(S(=O)(=O)Nc2ccc(OC)nc2)cc1 | – | 23.1 µM (active)
19 | Cc1cc(=O)oc2cc(OCC(=O)Nc3nnc(C4CC4)s3)ccc12 | -15.1% (inactive) | –
20 | CCc1c(C)nc(SCC(=O)NC2CCCC2)[nH]c1=O | 5.26% (inactive) | –
21 | COc1ccc(C(=O)OCC(=O)NCC2CCCCC2)cc1S(=O)(=O)N1CCCc2ccccc21 | -23.6% (inactive) | –
22 | COC(=O)[C@H](CCSC)NC(=O)Nc1ccc(OC)cc1 | 8.53% (inactive) | –
23 | C=C1c2cc(CC)ccc2NC(=O)N1c1ccc(C)cc1 | -12.5% (inactive) | –
24 | Cc1nc2scc(-c3cccs3)c2c(=O)n1N | -27.9% (inactive) | –
25 | CC1CCCC(NC(=O)COC(=O)c2ccccc2C(=O)N(C)C2CCCCC2)C1C (stereo unspecified) | – | 14.6 µM (active)
26 | COc1ccccc1-n1nnnc1SCC(=O)NC(=O)Cc1ccccc1 | 9.83% (inactive) | –

Row | SMILES | activity change, negative = growth inhibition | Potency
27 | CCOC(=O)NC(C(F)(F)F)(C(F)(F)F)P(=O)(c1ccccc1)c1ccccc1 | -26.8% (inactive) | –
28 | CC(CCO)Nc1nc2c([nH]1)c(=O)n(C)c(=O)n2C (stereo unspecified) | -0.337% (inactive) | –
29 | COc1ccc(NC(=O)[C@H](NC(=O)[C@@H]2Cc3ccccc3CN2)c2ccccc2)cc1 | 8.27% (inactive) | –
30 | COc1cc(C(=O)Nc2nccs2)cc(OC)c1OC | -26.6% (inactive) | –
31 | Cc1cc(F)ccc1NS(=O)(=O)c1ccc(-n2cccn2)cc1 | – | 16.4 µM (active)
32 | CCc1ccc(NC(=O)CSc2nnc(-c3cnccn3)n2Cc2ccco2)cc1 | -21.8% (inactive) | –
33 | COc1ccc(CNC(=O)Cn2nnc(-c3ccc(S(C)(=O)=O)cc3)n2)cc1 | 3.37% (inactive) | –
34 | COc1ccc(C(=O)Nc2ccc(C3(C#N)CCCC3)cc2)cc1OC | – | 23.1 µM (active)
35 | CC(Oc1ccc2ccccc2c1)C(=O)NNC(=S)NC(=O)c1ccco1 (stereo unspecified) | – | 16.4 µM (active)
36 | CSc1nc(-c2ccc(F)cc2)nc2c1Cc1c(CO)cnc(C)c1O2 | -1.83% (inactive) | –
37 | CC(C)(c1ccccc1)c1ccc(OCCN)cc1 | – | 11.6 µM (active)
38 | COC(=O)C[C@H]1C[C@@H]2c3cc(NC(=O)Nc4ccccc4)ccc3O[C@@H]2[C@@H](CO)O1 | -11.5% (inactive) | –
39 | CCOc1ccc2[nH]c(=O)c(C(c3nnnn3CCOC)N3CCOCC3)cc2c1 (stereo unspecified) | 5.67% (inactive) | –
40 | CCCCN(CC(=O)NC(C)(C)C)C(=O)C(=O)Nc1ccc2c(c1)OCCO2 | -4.3% (inactive) | –
41 | NC1=NN(c2cccc(C(=O)O)c2)C(=O)C1 | 18% (inactive) | –
42 | Cc1ccc(NC(=O)/C(=C\c2ccccc2)NC(=O)c2ccco2)cc1 | 8.92% (inactive) | –
43 | Cc1ccc(-c2nc(-c3ccncc3)no2)c(C)c1 | 2.69% (inactive) | –
44 | O=C(c1cccs1)c1cn(CCOc2ccc(Cl)cc2)c2ccccc12 | – | 7.31 µM (active)
45 | N/C(=N\OC(=O)CCc1ccccc1)c1cccnc1 | 1.89% (inactive) | –
46 | CC(=O)Nc1cccc(C(=O)OCC(=O)NCc2cc(C)c(O)c(C)c2)c1 | 6.94% (inactive) | –
47 | CC1(C)CC(=O)c2cc(OCC(=O)NCC3CCCO3)ccc2O1 (stereo unspecified) | -13.3% (inactive) | –
48 | COc1cc(-n2c(C)nc3cc(C(=O)NCc4ccco4)ccc32)cc(OC)c1OC | -11.4% (inactive) | –
49 | CC1CCCCN1CC(=O)N1CCCc2c1c(=O)oc1ccc(OCc3ccccc3)cc21 (stereo unspecified) | – | 4.61 µM (active)
50 | FC(F)(F)c1ccc(-n2cn[nH]c2=S)cc1 | -10.5% (inactive) | –
51 | O=C(NN1CCOCC1)c1cccc(F)c1 | -5.34% (inactive) | –
52 | C/C(N)=C(\C#N)C(=O)NCCc1ccccn1 | 14.5% (inactive) | –

Row | SMILES | activity change, negative = growth inhibition | Potency
53 | Cc1cccc(OCCC(=O)Nc2cc(S(=O)(=O)N3CCCCC3)ccc2N2CCOCC2)c1 | – | 20.6 µM (active)
54 | COc1cc(C2C(C(=O)c3ccc(C)o3)=C(O)C(=O)N2Cc2cccnc2)ccc1O (stereo unspecified) | -0.599% (inactive) | –
55 | Cc1c(Cl)cnc(NC(=O)COC(=O)c2ccc(S(=O)(=O)NCc3ccco3)cc2)c1Cl | -8.95% (inactive) | –
56 | CC(=O)c1cc(CN2CCC(n3nccc3NC(=O)c3ccccc3Cl)CC2)cs1 | -16.4% (inactive) | –
57 | CCOC(=O)c1c(NC(=O)C2CCN(S(=O)(=O)c3ccc(Cl)cc3)CC2)sc2c1CCCC2 | -25.2% (inactive) | –
58 | NC(=O)Cc1ccc2sc(-c3ccccc3)nc2c1 | -21.5% (inactive) | –
59 | CCOC(=O)Cc1cc(=O)[nH]c(=O)[nH]1 | -0.765% (inactive) | –
60 | COCCNc1ncnc2ccc(-c3ccccc3CN(C)C)cc12 | -13.2% (inactive) | –
61 | O=C(c1ccc2c(c1)N(Cc1ccc(F)cc1)C(=O)c1ccccc1S2(=O)=O)N1CCN(c2ccccn2)CC1 | – | 18.4 µM (active)
62 | Cc1ccc(N2CCN(/N=C/c3cccs3)CC2)cc1 | -15.1% (inactive) | –
63 | COC(=O)C(=Nc1ccccc1)/C(C(=O)C(=O)N(C)c1ccccc1)=C(\O)c1ccc(Cl)cc1 | -0.772% (inactive) | –
64 | O=C(O)c1ccc(/C=N/Nc2nc(N3CCCCC3)nc(N3CCCCC3)n2)cc1 | -9.34% (inactive) | –
65 | CC(=O)OCC1(O)CC23CCC4c5ccoc5CCC4(C)C2CCC1C3 (stereo unspecified) | – | 14.6 µM (active)
66 | Cc1ccccc1Nc1nn2c(=O)c3ccc(C(=O)NCCc4ccc(Cl)cc4)cc3nc2s1 | – | 14.6 µM (active)
67 | COc1ccc(CCNC(=O)C(=O)NCc2ccccc2C)cc1OC | 6.43% (inactive) | –
68 | CCCOC(=O)c1ccc(N2C(=O)c3ccccc3C2=O)cc1 | 7.66% (inactive) | –
69 | Cc1ccnc(NC(=O)CCC(=O)N(CC(=O)NCc2ccccc2)Cc2ccco2)c1 | 9.59% (inactive) | –
70 | CCOc1ccc2[nH]c(=O)c(CN(CCCO)S(=O)(=O)c3ccc(F)cc3)cc2c1 | – | 16.4 µM (active)
71 | COCCn1c(-c2ccc(OC)c(OC)c2)nc2ccccc21 | -26.5% (inactive) | –
72 | NC(=O)c1ncc(C(F)(F)F)cc1Oc1ccc(F)cc1 | 7.01% (inactive) | –
73 | CCN(CC)CCCNC(=O)CCc1ccccc1 | -0.8% (inactive) | –
74 | CCOc1cccc(SCc2noc(C(=O)NC(C)C)c2C(=O)O)c1 | -11.2% (inactive) | –
75 | Cc1cc([N+](=O)[O-])ccc1NC(=O)c1ccc(NC(=O)C(C)C)cc1 | – | 18.4 µM (active)
76 | Cc1cccc(Cn2c(SCCO)nc3c2c(=O)n(C)c(=O)n3C)c1 | – | 14.6 µM (active)
77 | COc1ccc(/C=C/c2ccnc3ccccc23)cc1OC | – | 12.6 µM (active)
78 | Cc1ccnc(NC(=O)C2CCN(S(=O)(=O)c3c(C)c(C)cc(C)c3C)CC2)c1 | -18.4% (inactive) | –

Row | SMILES | activity change, negative = growth inhibition | Potency
79 | CCCC(=O)N1c2ccccc2NC2=C(C(=O)CCC2)C1c1ccc(F)cc1 (stereo unspecified) | -8.27% (inactive) | –
80 | CCCC1(C(=O)OC)NC(c2ccco2)C2C(=O)N(C)C(=O)C21 (stereo unspecified) | 10.1% (inactive) | –
81 | O=C(CSc1nc2[nH]ncc2c(=O)n1-c1ccccc1)N1CCCc2ccccc21 | -26.4% (inactive) | –
82 | Cc1ccnc(NC(=O)C(C)N2C(=O)c3ccccc3C2=O)c1 (stereo unspecified) | 24.5% (inactive) | –
83 | COc1cc(NC(=O)CSc2nc3nc(C)c(Cc4ccc(C)cc4)c(C)n3n2)cc(OC)c1OC | – | 10.3 µM (active)
84 | CN(C)CC/C=C1\c2ccccc2CSc2ccccc21 | -2.35% (inactive) | –
85 | CCOc1ccc(S(=O)(=O)N2CCCCC2)cc1NC(=O)CN1CCCC1c1cccs1 (stereo unspecified) | – | 2.06 µM (active)
86 | CS(=O)(=O)N1CCC(C(=O)N2CCN(c3ccccc3)CC2)CC1 | -8.27% (inactive) | –
87 | CCN(CC)C(=O)CN(c1cccc([N+](=O)[O-])c1)S(=O)(=O)c1ccccc1 | -46.2% (inactive) | –
88 | CCOC(=O)C(C(=O)OCC)C(C#N)c1ccccc1 (stereo unspecified) | -14.2% (inactive) | –
89 | CCCCN(C)CCC(=O)Nc1ccc(Cl)cc1 | -18% (inactive) | –
90 | CC(C)(C)OC(=O)N1CCC(C(=O)NNC(=O)c2ccc(Cl)cc2Cl)CC1 | 8.06% (inactive) | –
91 | O=C(O)C1=C[C@H](c2cccs2)C[C@H](OCCCCO)O1 | -2.91% (inactive) | –
92 | CC(=O)Nc1nc(C)c(Cc2ccccc2)c(=O)[nH]1 | 3.66% (inactive) | –
93 | CCS(=O)(=O)C1=NSC2=NC(=O)/C(=C\c3cc(C)n(-c4cccc(OC)c4)c3C)C(=N)N21 | -2.54% (inactive) | –
94 | COc1ccc(C(=O)NNS(=O)(=O)c2ccc(C)cc2)cc1 | -3.48% (inactive) | –
95 | CN(C(=O)CC1C(=O)NCCN1Cc1ccc(F)cc1Cl)C1CCCCC1 (stereo unspecified) | 0.124% (inactive) | –
96 | C=CCCC(=O)N1C[C@H]2CON(C)[C@H]2C[C@H]1c1cccc(Nc2ccccc2)c1 | -7.65% (inactive) | –
97 | Cc1c(CN2CCCC(C(=O)c3cccc(Cl)c3)C2)c(=O)n(-c2ccccc2)n1C (stereo unspecified) | -10.5% (inactive) | –
98 | c1cncc(-c2nnc3n2C2(CCCCC2)Cc2ccccc2-3)c1 | -8.67% (inactive) | –
99 | CCOC(=O)c1c(NC(=O)c2cccs2)sc(C)c1C | -3.76% (inactive) | –
100 | COC(=O)c1ccccc1NC(=O)c1ccccc1NS(C)(=O)=O | -25.9% (inactive) | –
101 | O=C(COC(=O)CNS(=O)(=O)c1ccccc1)NC12CC3CC(CC(C3)C1)C2 | -26.4% (inactive) | –
